From publication PMC5540273 (PLoS ONE, 2017)

How the values were obtained:
Conditions in all cases: concentration: 1 μM, replicates: in singlicate; n = 1
CDC2L2 = system: CDC2L2
CDC2L5 = system: T1, CDC2L5
T1 construct: gene CDK13

CDK11 = system: T2, CDK11
T2 construct: gene CDK19

CDK2 = system: CDK2
CDK3 = system: CDK3
CDK4-cyclinD1 = system: CDK4-cyclinD1
CDK4-cyclinD3 = system: CDK4-cyclinD3
CDK4 = system: CDK4
CDK5 = system: CDK5
CDK7 = system: CDK7
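Note: KINOMEscan kinase panel screen.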

COC(=O)Nc1nc2ccc(Oc3ccc(CC(=O)Nc4cc(C(F)(F)F)ccc4F)cc3)cc2[nH]1 [GW680903]
%Inh (CDC2L2): 8%
%Inh (CDC2L5): 0%
%Inh (CDK11): 0%
%Inh (CDK2): 0%
%Inh (CDK3): 11%
%Inh (CDK4-cyclinD1): 27%
%Inh (CDK4-cyclinD3): 4%
%Inh (CDK4): 10%
%Inh (CDK5): 0%
%Inh (CDK7): 0%

CS(=O)(=O)c1cccc(CNc2nc(Nc3ccc4c(c3)CCC(=O)N4)ncc2C(F)(F)F)c1
%Inh (CDC2L2): 0%
%Inh (CDC2L5): 0%
%Inh (CDK11): 0%
%Inh (CDK2): 30%
%Inh (CDK3): 12%
%Inh (CDK4-cyclinD1): 0%
%Inh (CDK4-cyclinD3): 0%
%Inh (CDK4): 6%
%Inh (CDK5): 22%
%Inh (CDK7): 80%

COC(=O)Nc1nc2cc(Oc3ccc(NC(=O)Nc4cccc(SC)c4)cc3)ccc2[nH]1.Cl [GW697999]
%Inh (CDC2L2): 1%
%Inh (CDC2L5): 0%
%Inh (CDK11): 8%
%Inh (CDK2): 0%
%Inh (CDK3): 8%
%Inh (CDK4-cyclinD1): 34%
%Inh (CDK4-cyclinD3): 0%
%Inh (CDK4): 49%
%Inh (CDK5): 0%
%Inh (CDK7): 54%

Cc1cccc(Nc2nc(N[C@H]3CCCC[C@H]3N)ncc2C(N)=O)c1.Cl [GSK986310]
%Inh (CDC2L2): 11%
%Inh (CDC2L5): 0%
%Inh (CDK11): 24%
%Inh (CDK2): 0%
%Inh (CDK3): 24%
%Inh (CDK4-cyclinD1): 0%
%Inh (CDK4-cyclinD3): 1%
%Inh (CDK4): 0%
%Inh (CDK5): 5%
%Inh (CDK7): 48%

CN(C)CCOc1ccc(-c2cc(-c3ccc(Cl)c(O)c3)c(-c3ccncc3)[nH]2)cc1.Cl.Cl [SB-684387]
%Inh (CDC2L2): 14%
%Inh (CDC2L5): 0%
%Inh (CDK11): 6%
%Inh (CDK2): 0%
%Inh (CDK3): 0%
%Inh (CDK4-cyclinD1): 9%
%Inh (CDK4-cyclinD3): 15%
%Inh (CDK4): 39%
%Inh (CDK5): 0%
%Inh (CDK7): 21%

CCOc1nccc(-c2c(-c3ccc(F)cc3)ncn2C2CCNCC2)n1 [SB-249175]
%Inh (CDC2L2): 13%
%Inh (CDC2L5): 34%
%Inh (CDK11): 12%
%Inh (CDK2): 5%
%Inh (CDK3): 0%
%Inh (CDK4-cyclinD1): 33%
%Inh (CDK4-cyclinD3): 10%
%Inh (CDK4): 26%
%Inh (CDK5): 12%
%Inh (CDK7): 24%

CCNC(=O)/C=C/c1n[nH]c2cc(Sc3ccccc3C(=O)NC)ccc12
%Inh (CDC2L2): 0%
%Inh (CDC2L5): 9%
%Inh (CDK11): 10%
%Inh (CDK2): 0%
%Inh (CDK3): 39%
%Inh (CDK4-cyclinD1): 0%
%Inh (CDK4-cyclinD3): 0%
%Inh (CDK4): 1%
%Inh (CDK5): 41%
%Inh (CDK7): 23%

Cc1ccc(O)cc1Nc1ccnc2cc(-c3ccc(CN4CCCCC4)o3)ccc12 [GW557777]
%Inh (CDC2L2): 4%
%Inh (CDC2L5): 0%
%Inh (CDK11): 7%
%Inh (CDK2): 0%
%Inh (CDK3): 8%
%Inh (CDK4-cyclinD1): 0%
%Inh (CDK4-cyclinD3): 7%
%Inh (CDK4): 0%
%Inh (CDK5): 0%
%Inh (CDK7): 0%
